# High-throughput results (PubChem)
# CtBP-E1A inh = CtBP/E1A binding inhibition; AlphaScreen GST-E1A/His-CtBP binding, 1536-well; active compounds read low; activity change, % (concentration not given with the values); hit rate 0.49% among 340,000; in the data active = activity change below about -65%; inconclusive = mostly about -30% to -63%
#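 AlphaScreen with 125 nM GST-E1A and 125 nM His-CtBP (5X stocks) in Tris pH 8.0, 300 mM NaCl, BSA, Tween 20, TCEP. Compounds preincubated 2 h at 37 deg C, then glutathione donor/nickel acceptor beads added for 1 h at 37 deg C in dark.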
# DT40 TDP1 no CPT = qHTS for Inhibitors of human tyrosyl-DNA phosphodiesterase 1 (TDP1): qHTS in cells in absence of CPT; DT40 Tdp1-/- hTDP1 cells, no CPT, ATP luminescence, 48 h; Potency, µM (series often up to 46.2 µM), inactives show top-dose activity change, negative = growth inhibition, actives largely listed as inhibitors; hit rate 15% among 420,000; AID 686978, 2013; also: potency is read from the fitted curve at half-maximal effect; nearly all actives have a fitted effect of over 55% in size
#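 Growth of hTDP1-complemented DT40 Tdp1-knockout cells is measured by ATP luminescence after at least 48 hr compound exposure at 37 °C, with DMSO substituting for the 20 nM CPT used in the parallel screen.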
# DT40 TDP1 CPT = DT40-hTDP1 cell growth loss with CPT | hit rate 12% among 420,000 | Potency, µM (top dose mostly 46.2 µM), for inactives: top-dose activity change, negative = growth inhibition, usual class: inhibitors | chicken DT40 Tdp1-/-;hTDP1 cells + 20 nM CPT, ATP luminescence, 48 h | AID 686979; also: potency is read from the fitted curve at half-maximal effect; nearly all actives have a fitted effect of over 55% in size
#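 Chicken DT40 Tdp1-/- cells stably complemented with human TDP1 were seeded at 400 cells/well in medium containing 20 nM camptothecin, exposed to pin-transferred compounds, and grown at 37 °C for at least 48 hr. Viability was read as ATP luminescence.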
# TDP1 block = inhibitors of human tyrosyl-DNA phosphodiesterase TDP1 | hit rate 0.28% among 350,000 | AID 485290 | Potency, µM (highest dose often 130 µM), for inactives: at the highest dose activity change, negative = inhibition, most hits filed as inhibitors | recombinant TDP1, AlphaScreen DNA substrate cleavage; also: potency is read from the fitted curve at half-maximal effect; nearly all actives have a fitted effect of over 40% in size
# Target sequence (Q9NUW8 whole entry, looked up): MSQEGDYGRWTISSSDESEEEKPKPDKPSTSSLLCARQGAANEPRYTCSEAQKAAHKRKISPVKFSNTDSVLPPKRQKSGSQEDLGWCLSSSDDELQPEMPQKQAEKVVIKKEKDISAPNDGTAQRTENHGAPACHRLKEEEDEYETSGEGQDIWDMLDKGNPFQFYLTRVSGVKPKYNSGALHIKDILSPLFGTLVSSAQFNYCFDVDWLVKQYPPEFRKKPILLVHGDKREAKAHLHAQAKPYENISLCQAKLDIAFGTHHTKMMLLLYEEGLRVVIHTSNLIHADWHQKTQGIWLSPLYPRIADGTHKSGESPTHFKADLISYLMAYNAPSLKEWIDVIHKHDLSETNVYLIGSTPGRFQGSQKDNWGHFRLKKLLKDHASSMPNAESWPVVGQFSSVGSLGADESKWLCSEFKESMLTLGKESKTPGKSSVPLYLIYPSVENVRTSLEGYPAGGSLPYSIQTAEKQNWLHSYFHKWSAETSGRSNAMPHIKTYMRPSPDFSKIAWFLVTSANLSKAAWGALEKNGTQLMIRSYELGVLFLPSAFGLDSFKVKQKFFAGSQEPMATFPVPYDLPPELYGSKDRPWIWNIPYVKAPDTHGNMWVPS
#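 Signal: AlphaScreen proximity between streptavidin donor and anti-FITC acceptor beads on intact substrate. Reaction: Tdp1 1 nM, substrate 15 nM final, 5 min RT after 15 min compound preincubation.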
# IL1B secr inh = inflammasome signaling inhibition, IL-1 beta readout. THP-1 LPS/ATP IL-1B secretion, AlphaLISA, 16 h; active compounds read low. activity change, % at 57.5 µM. hit rate 4.7% among 360,000; in the data active = activity change below about -50%; inconclusive = mostly about -30% to -49%
#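 THP-1 cells pretreated 1 hr with compounds (up to 57.5 uM final), then stimulated with LPS (250 ng/mL final) plus ATP (1.25 mM final); secreted IL-1B measured by AlphaLISA after 16 hr, decreased signal indicating inhibition.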
# Six1-Eya2 inh = Six1/Eya2 interaction inhibition; activity change, % (no concentration beside the values); Q15475+O00167; hit rate 0.56% among 360,000; AlphaScreen GST-Six1/His-Eya2 binding, biochemical; active compounds read low; in the data active = activity change below about -65%; inconclusive = mostly about -30% to -63%
#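 GST-Six1 + His-Eya2 (5X stock: 250/500 nM); Tris pH 8.0, 300 mM NaCl, 0.05% BSA, 0.02% Tween 20; GSH donor/Ni acceptor beads; 1 h 37 °C dark; AlphaScreen readout.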
# Numbers without * were called inactive; i = inactive; u = inconclusive; x = no result given; [ ] = remark or other dose. Sampled rows, rich in hits. Any-hit rate of the full collection: about 18%. Unless noted, calls follow the shape of the dose curve; as a rule, active = well fitted curve in the direction sought with a large enough effect; inconclusive = small, poorly fitted or top-dose-only effect, or another doubt; inactive = no such curve, though single readings can be large; an effect the other way counts as inactive or inconclusive. % is scaled to controls: 0 for no effect and ±100 for the full control effect.
SMILES,CtBP-E1A inh,DT40 TDP1 no CPT,DT40 TDP1 CPT,TDP1 block,IL1B secr inh,Six1-Eya2 inh
CCS(=O)(=O)N1CCc2cc(C(=O)Nc3ccc(OC)c(Cl)c3)ccc21,x,18µM*,u,11%,x,x
CCCCN(CCCNC(=O)c1ccc2c(c1)NC(=O)CN2C)c1ccccc1,-6,u,u,x,-103*,-14
CC(=O)Nc1ccc(NC(=O)c2nccnc2C(=O)O)cn1,x,2%,0%,x,18,5
O=C(Cn1c(=O)c(=O)n(Cc2ccccc2)c2ccc(Cl)cc21)Nc1ccc(F)cc1F,3,u,u,0%,16,1
CNC(=O)NC(=O)CSc1nnc(C(F)(F)F)n1C,-2,0%,-23%,3%,-13,6
CSc1ccccc1C(=O)Nc1ccccc1C(=O)NC(C)C,3,u,23µM*,3%,1,-16
CC12C=C(/C=C/C=C/c3ccccc3)C(C)(C1)C(/C=C/c1ccccc1)CC2=O (stereo unspecified),x,x,x,7%[21 µM],x,x
O=C(Nc1cccc(Cl)c1)c1c(NC(=O)C(F)(F)F)sc2c1CCCC2,x,3.3µM*,6.5µM*,0%[12.3 µM],x,x
CC(C)Cc1nc2sc3c(=O)[nH]cnc3c2c2c1CCCC2,3,-7%,4%,-3%,29,-2
CCCCc1nnc(NC(=O)CCN2C(=O)C3CC=CCC3C2=O)s1 (stereo unspecified),0,2%,-7%,1%,30,17
COc1ccc(CCC(=O)NCc2ccc3c(c2)CCN3C(=O)c2cccc(C)c2)cc1,x,4.6µM*,5.8µM*,-2%,x,x
Cc1ccc(Cl)cc1N1CCN(C(=O)c2cn(C)c3ccc(S(=O)(=O)N4CCCCC4)cc3c2=O)CC1,x,6%,9%,-2%,x,x
O=C(NCCc1ccccc1F)C1C(=O)Nc2ccccc2C(=O)N1C1CCCCC1 (stereo unspecified),-22,-10%,6%,x,0,-3
Cc1nnc(NC(=O)C2CCN(S(=O)(=O)c3cc([N+](=O)[O-])ccc3Cl)CC2)o1,-82*,13%,-24%,1%,9,-69*
Cc1ccccc1CNC(=O)c1cccc(NC(=O)N2CCSc3ncccc32)c1,x,16µM*,18µM*,6%,x,x
COc1ccc(OC)c(/C=C/C(=O)Nc2ccc(C(=O)OCCC(C)C)cc2)c1,x,18µM*,18µM*,1%[12.3 µM],x,x
CCOC(=O)c1ccc(-n2c(CC)nc3ccccc3c2=O)cc1,x,x,x,-3%,x,x
S=c1sc2c(Cl)ncnc2n1-c1ccccc1,x,10µM*,16µM*,6%,-96*,u
Cc1cc(N2CCN(c3cc(Cl)ccc3C)CC2)n2nc(-c3ccccc3)nc2n1,x,-25%,-8%,0%,x,x
Cc1cc(F)ccc1NC(=O)c1cnccn1,-19,-17%,-12%,11%,-8,4
COc1ccc(/C(C)=N/NC(=S)NCCc2ccccc2)cc1,-17,u,u,10%,-9,-15
Cc1cc(C)cc(-n2ccnc2SCC(=O)Nc2nnc(C)s2)c1,x,3.3µM*,4.1µM*,2%,x,x
CC(C)c1ccc(NC(=O)C(=O)c2cn(CC(=O)N3CCCCC3)c3ccccc23)cc1,-2,u,u,5%,0,-3
Cc1ccc2c(c1)-c1onc(C(=O)N3CCN(c4cc(C)ccc4C)CC3)c1CO2,x,x,x,-3%,x,x
Cc1onc(-c2ccccc2Cl)c1C(=O)O/N=C(\N)c1ccccc1,1,u,u,2%,-75*,2
SMILES,CtBP-E1A inh,DT40 TDP1 no CPT,DT40 TDP1 CPT,TDP1 block,IL1B secr inh,Six1-Eya2 inh
COc1ccc(S(=O)(=O)CCC(=O)N2CCN(c3ccccc3F)CC2)cc1,x,u,-7%,-3%,-7,0
CCc1ccc(NC(=O)C(C)OC(=O)Cc2cc(OC)c(OC)c(OC)c2)cc1 (stereo unspecified),1,u,u,0%,-6,2
COc1cccc(Nc2nc3ccc(C(=O)c4ccccc4)cc3n3c(C)nnc23)c1,x,u,12µM*,-2%,x,x
Cc1c(C(=O)N2CCCCC2)c(S(=O)(=O)NCCc2ccccc2)c(C)n1C,3,13%,-22%,4%,-3,2
O=C(CSc1nc2ccccc2c(=O)[nH]1)Nc1ccccc1N1CCOCC1,2,-25%,-27%,2%,34,0
CCN(CC)C(=O)c1cccc(-c2csc(C(C)(NC(C)=O)c3ccccc3)n2)c1 (stereo unspecified),2,u,u,x,-5,4
Cc1ccc(-n2ncc3c(NCc4cccnc4)ncnc32)cc1C,u,u,21µM*,1%,-19,-5
CN1CCN(S(=O)(=O)c2cccc(C(=O)Nc3cc(C(N)=O)cc(C(N)=O)c3)c2)CC1,u,15%,0%,-5%,13,-66*
O=C(COC(=O)c1ccccc1C(=O)c1ccc(Cl)c([N+](=O)[O-])c1)NC1CC1,0,16µM*,18µM*,5%,-103*,-8
COc1ccc(NC(=O)c2cc3c(COC(C)=O)cnc(C)c3oc2=Nc2cccc(C(=O)O)c2)c(OC)c1,x,26µM*,-23%,x,19,-11
Nc1nnc(SCC(=O)Nc2ccc(N3CCOCC3)c(Cl)c2)s1,-4,12µM*,18µM*,5%,i,5
S=C(c1ccc(-c2ccccc2Cl)o1)N1CCOCC1,10,u,u,4%,-91*,u
O=c1[nH]ccc2c(O)cccc12,3,21µM*,u,2%[56.1 µM],37,1
COc1cc(NC(=O)CN(C)S(=O)(=O)c2ccc(-c3ccc(=O)[nH]n3)s2)cc(OC)c1,x,1%,15%,4%,-12,-2
CC(=O)NC(c1ccccc1)c1cc(Cl)c2cccnc2c1O (stereo unspecified),-91*,u,u,2%,87,-87*
CCCOC(=O)c1cccc(NC(=O)COc2ccc([N+](=O)[O-])cc2)c1,17,23µM*,18µM*,3%,-8,3
Cc1cc(I)ccc1Nc1nc(NCCN2CCOCC2)nc(N2CCOCC2)n1,x,5.6µM*,3.2µM*,x,x,x
